Bioassay records deposited in PubChem by National Center for Advancing Translational Sciences (NCATS).
Pf growth 96h: Primary qHTS for delayed death inhibitors of the malarial parasite plastid, 96 hour incubation. 320,000 tested, 6.9% active. Potency, µM (top dose mostly 28.7 µM), inactives show at the highest dose activity change, negative = inhibition, hits mostly inhibitors. AID 504834, 2011. P. falciparum luciferase reporter growth, 96 h; further: on the % scale 0 is the no-effect control and ±100 the full control effect
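Infected RBCs, 2% Hct / 0.05% parasitemia final; luciferase-reporter P. falciparum; cpd 96 h, 37 C, 5% CO2; luciferase detection reagent; luminescence.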
AMA1 RON2 block: qHTS for Inhibitors of AMA1-RON; Towards Development of Antimalarial Drug Lead: Primary Screen; 360,000 tested, 0.2% active; Potency, µM (doses to about 58.2 µM), for the others: at the top dose activity change, negative = inhibition, hits mostly inhibitors; Plasmodium falciparum AMA1 (3D7) - RON2 peptide interaction; AlphaScreen AMA1-biotinylated RON2 peptide binding;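 further: 0% = vehicle wells and -100% = peptide control; nearly all actives have a fitted effect of over 45% in size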
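AMA1 (3D7) with his tag at 25 nM final met compounds first, then biotinylated RON2 peptide at 25 nM; detection used donor plus acceptor beads, 10 µg/mL apiece, read by AlphaScreen after 30 min at room temperature.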
SARS PLP yeast: qHTS of Yeast-based Assay for SARS-CoV PLP | S. cerevisiae expressing SARS-CoV PLpro, growth rescue | Potency, µM (titrated, usually from 32.9 µM), for the others: at the top dose activity, positive = growth rescue, hits mostly activators | 330,000 tested, 0.19% active | AID 485353, 2010; calls by dose curve; further: 0% is about no effect; nearly all actives have a fitted effect of over 55% in size
Pf growth 48h: Primary qHTS for delayed death inhibitors of the malarial parasite plastid, 48 hour incubation. Potency, µM (titrated, usually from 28.7 µM), for inactives: at the highest dose activity change, negative = inhibition, most hits filed as inhibitors. 310,000 tested, 5.9% active. P. falciparum luciferase growth in erythrocytes, 48 h. AID 504832, 2011; further: on the % scale 0 is the no-effect control and ±100 the full control effect
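A one-generation exposure of luciferase-tagged malaria parasites in RPMI 1640/Albumax erythrocyte culture, 37 C and 5% CO2. Inhibition is inferred from decreased luminescence after adding detection reagent.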
* marks the source's active call; other numbers are inactive results; ? = inconclusive; . = not tested or not shown; ! = not active in a repeat; [ ] = dose if it differs, or a comment. This is a sample that favours compounds with a hit; in the whole collection about 9.4% have one here. Unless noted, the call rests on the fitted dose curve; in most records, active means well fitted curve in the direction sought with a large enough effect; inconclusive means small, poorly fitted or top-dose-only effect, or another doubt; inactive means no such curve, though single readings can be large; an effect the other way counts as inactive or inconclusive. Potency means the concentration at half of the fitted maximal effect.

SMILES	Pf growth 96h	AMA1 RON2 block	SARS PLP yeast	Pf growth 48h
CC1=CC(=C(C#N)c2nc3ccccc3s2)C=C(C)N1Cc1ccco1	.	24%	9%	3.3µM*
Cc1ccccc1Cn1c(-c2ccc(=O)[nH]c2)nc2ccccc21	7.4µM*	8%	4%	12µM*
O=C(CSc1ccc(-c2ccc(Cl)cc2)nn1)N1CCCc2ccccc21	?	-5%	-15%	8%
CCCn1nnc(NC(=O)C(c2ccccc2)c2ccccc2)n1	-13%	0%	2%	-4%
CN(C)CC(C)(C)CNC(=O)C1CCN(CCCc2ccccc2)CC1	?	-16%	?	?
Nc1ccc(-c2nnn(Cc3ccccc3)n2)cc1	.	-1%	.	.
CCOC(=O)C1CCCN(C(=O)c2ccc(OC)c(OC)c2)CC1 (stereo unspecified)	.	-2%	.	.
N#CCC(=O)N/N=C/c1c2ccccc2cc2ccccc12	7%	123%	2%	0%
CCOc1ccccc1C(=O)N[C@H](C(=O)OCc1cc([N+](=O)[O-])cc2c1OCOC2)C(C)C	?	?	18%	13µM*
Fc1ccc(N2CCN(c3nc(CN4CCOCC4)nc4scc(-c5ccccc5)c34)CC2)cc1	7.4µM*	?	-7%	12µM*
O=C(O)CC1Oc2ccc(Cl)cc2NC1=O (stereo unspecified)	5.2µM*	-3%	0%	11%
Cc1oc(-c2ccccc2)nc1CN1C(=O)C(C)N=C(c2ccccc2F)c2cc(Cl)ccc21 (stereo unspecified)	2.3µM*	0%	-1%	?
COc1ccc(CN(CC2CCCO2)S(=O)(=O)c2ccc(-n3cnnn3)c(OC)c2)cc1 (stereo unspecified)	-1%	2%	-1%	-14%
O=C(NC1CC1)C1CC(=O)N(c2cccc(Cl)c2)C1 (stereo unspecified)	?	0%	1%	10µM*
O=C1NC(Cc2c[nH]c3ccccc23)C(=O)N1Cc1ccc(CN2C(=O)NC(Cc3c[nH]c4ccccc34)C2=O)cc1 (stereo unspecified)	-19%	2%	1%	5.2µM*
O=C(NCCCn1ccnc1)Nc1ccc(Cl)c(Cl)c1	2.1µM*	?	7%	12µM*
CC1CCCN(C(=O)c2cccc(S(=O)(=O)N3CCCc4ccccc43)c2)C1 (stereo unspecified)	?	-14%	-5%	?
Oc1ccc(C2CNCc3sccc32)cc1O (stereo unspecified)	?	-2%	.	13µM*
CN1CCc2c(sc3nc(SCC(=O)NCc4ccco4)n(-c4ccccc4)c(=O)c23)C1	0.93µM*	-14%	2%	9.3µM*
Nn1c(SCC(=O)Nc2cc(C(F)(F)F)ccc2Cl)nncc1=O	?	29%	8%	12µM*
CCOC(=O)C1=C(c2ccccc2)O/C(=C(\C(=O)OC)C(F)(F)F)S1	9.3µM*	3%	13%	.
OCCCCCN=c1cc(-c2ccccc2)oc2ccc(Cl)cc12	13µM*	7%	-1%	?
Cc1onc(-c2ccccc2Cl)c1C(=O)OCN1C(=O)c2ccccc2C1=O	13µM*	9%	-2%	12%
CCOC(=O)/C(C#N)=C1\Nc2ccccc2N=C1N(CC(C)C)CC(C)C	19%	-14%	-24%	2.3µM*
O=C(Nc1ccc(N2CCCCC2)cc1)C1CCCN1S(=O)(=O)c1ccc(F)cc1 (stereo unspecified)	-8%	-11%	-11%	-24%
SMILES	Pf growth 96h	AMA1 RON2 block	SARS PLP yeast	Pf growth 48h
CCN1C(=O)CCCc2ccccc21	5%	0%	-1%	-8%
CC(=O)C1=NN(c2ccccc2)C(c2ccc3c(c2)OCO3)N1c1ccccc1 (stereo unspecified)	?	23%	3%	?
Cc1ccc(-n2c(O)cnc2Nc2nc(C)cc(C)n2)cc1	0.29µM*	-16%	-2%	13%
Cc1nc2nc(C)c(NS(=O)(=O)c3ccc(CC(C)C)cc3)c(=O)n2[nH]1	-3%	-8%	3%	24%
C/C=C/Cn1c(N(C)Cc2ccccc2)nc2c1c(=O)[nH]c(=O)n2C	8.3µM*	-10%	-12%	?
O=C(O)c1cc(-c2ccc3c(c2)OCO3)nc2ccccc12	8.3µM*	-3%	-4%	.
COc1ccc(C2Nc3ccccc3C(=O)N2Cc2ccco2)cc1COc1ccccc1F (stereo unspecified)	4.1µM*	-11%	9%	.
